Assay results from PubChem BioAssay (Tox21).
Results filed as inconclusive are left out. A call without a number means that no potency is given here. Active and inactive are the calls of the source. Calls come from the whole dose curve; as a rule, active = well fitted activation curve with a large enough effect in the repeat runs; inconclusive = weak or mixed curves, or effect the other way; inactive = no such curve, though single readings can be large or run the other way.

Assay: qHTS assay to identify small molecule agonists of the retinoic acid receptor (RAR) signaling pathway (AID 1159553)
Conditions: C3RL4 RARE luciferase reporter, agonist, 6 h; series mostly up to 73.3 µM
Procedure, shortened: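 Agonist activity was scored in C3RL4 cells bearing a retinoic acid response element luciferase construct. Cells were treated with compounds for 6 hr at 37 C, and luciferase signal was measured as luminescence.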

| SMILES | Potency |
| --- | --- |
| COP(=S)(OC)Oc1nc(Cl)c(Cl)cc1Cl | inactive |
| C[C@]12CC[C@H]3[C@@H](CCC4=CC(=O)CC[C@@H]43)[C@@H]1CC[C@@H]2OC(=O)CCc1ccco1 | inactive |
| O=[N+]([O-])c1ccccc1-c1ccccc1 | inactive |
| Nc1ccccc1-c1ccccc1 | inactive |
| O=[N+]([O-])c1cccc2cccc([N+](=O)[O-])c12 | inactive |
| CN/C(=N\[N+](=O)[O-])NCc1cnc(Cl)s1 | inactive |
| ClC1(Cl)C2(Cl)C3(Cl)C4(Cl)C(Cl)(Cl)C5(Cl)C3(Cl)C1(Cl)C5(Cl)C24Cl (centres undefined) | inactive |
| ClC(Cl)C(Cl)(Cl)Cl | inactive |
| BrCCCBr | inactive |
| O=C(N[C@H]1N=C(c2ccccc2F)c2cccc3c2N(CC3)C1=O)c1cc2ccccc2[nH]1 | inactive |
| Cc1ccn2nc(S(=O)(=O)Nc3c(F)cccc3F)nc2n1 | inactive |
| CSSC | inactive |
| CN(C)CCc1c[nH]c2ccccc12 | inactive |
| Oc1cccc(Cl)c1Cl | inactive |
| C[C@H]1[C@H](c2ccc(Cl)cc2)SC(=O)N1C(=O)NC1CCCCC1 | inactive |
| CC(C)=CCN1CC[C@@]2(C)c3cc(O)ccc3C[C@@H]1[C@@H]2C | inactive |
| CC(Cl)CCl (centres undefined) | inactive |

| SMILES | Potency |
| --- | --- |
| CN | inactive |
| CC(Cc1ccccc1)N(C)Cc1ccco1 (centres undefined) | inactive |
| Brc1cccc(-c2ccccc2)c1 | inactive |
| Cc1cccc(Cc2cnc[nH]2)c1C | inactive |
| NC(=O)C(Cl)Cl | inactive |
| O=C(O)CCCCCCNC1c2ccccc2CCc2ccccc21 | inactive |
| CN1C2CCC(C)(C)C1CC(OC(=O)C(O)(c1cccs1)c1cccs1)C2 (centres undefined) | inactive |
| Oc1cc(Cl)cc(Cl)c1 | inactive |
| Oc1cc(Cl)c(Cl)c(Cl)c1Cl | inactive |
| O=[N+]([O-])C(Br)Br | inactive |
| CCCCCCCCCCCCCCn1cc[n+](C)c1 | inactive |
| ClCBr | inactive |
| [O]=[Cr][O][Cr]=[O] | inactive |
| COP(=O)(OC)Oc1ccc([N+](=O)[O-])cc1 | inactive |
| O=[N+]([O-])c1ccc(CCl)cc1 | inactive |
| CCOC(=O)CCN(SN(C)C(=O)Oc1cccc2c1OC(C)(C)C2)C(C)C | inactive |
| O=C(Cl)c1ccccc1F | inactive |
